# Data published in PubChem BioAssay (NCI).
# The panel holds about 83,000 compounds, 20% with a hit somewhere; the sample as a whole holds those more often.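 Cell lines were cultured in 96-well plates, exposed to a single compound concentration, and assessed for percent growth 48 hours later.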 Unmarked numbers belong to inactive results. Activity calls are given as the source filed them. Rule for the calls: active = growth percent below 10; inactive = the rest.
# Key:
# Assay in all cases: NCI-60 one-dose screen, 48 h (100 = growth as untreated, 0 = no growth, -100 = all killed)
# Details in all cases: 10 µM unless noted
# [1] = tested on: NCI-H23 lung
# [2] = tested on: NCI-H226 lung
# [3] = tested on: NCI-H322M lung
# [4] = tested on: HOP-62 NSCLC
# [5] = tested on: NCI-H460 lung
# [6] = tested on: HOP-92 NSCLC
# [7] = tested on: NCI-H522 lung
# [8] = tested on: A549/ATCC NSCLC
# [9] = tested on: 786-0 renal
# [10] = tested on: COLO 205 colon
# [11] = tested on: DU-145 prostate
# [12] = tested on: K-562 leukemia
# [13] = tested on: MALME-3M melanoma
# [14] = tested on: MDA-MB-231 breast
# [15] = tested on: RXF 393 renal
# [16] = tested on: SF-268 CNS
# [17] = tested on: SF-295 CNS
# [18] = tested on: SF-539 CNS
# [19] = tested on: UACC-257 melanoma
# [20] = tested on: M14 melanoma
Compound,growth [1],growth [2],growth [3],growth [4],growth [5],growth [6],growth [7],growth [8],growth [9],growth [10],growth [11],growth [12],growth [13],growth [14],growth [15],growth [16],growth [17],growth [18],growth [19],growth [20]
C=C1C(=O)O[C@H]2[C@H]1CC/C(Cn1cc(-c3cc(C(F)(F)F)cc(C(F)(F)F)c3)nn1)=C\CC[C@@]1(C)O[C@@H]21,-58.6% (active),-54.5% (active),-24.4% (active),-78.6% (active),-59.2% (active),-95.1% (active),-76.7% (active),-85.3% (active),-86.5% (active),-60.4% (active),-90% (active),-37.6% (active),-88.5% (active),-75.7% (active),-90.9% (active),-78.7% (active),-67.4% (active),-92.2% (active),-85.3% (active),-70.3% (active)
O=C(N/N=C/c1ccc([N+](=O)[O-])cc1)c1ccc2nc(-c3ccc(Cl)cc3)[nH]c2c1,16.2%,54.8%,70.1%,44.8%,5.44% (active),59.7%,33%,34.5%,49%,2.28% (active),42%,9.68% (active),7.79% (active),76.9%,31.6%,48.5%,21.7%,41.7%,25.1%,25.9%
Cn1cc(C(=O)c2nc(-c3c[nH]c4ccc(Br)cc34)no2)c2cc(Br)ccc21,83%,102%,73.4%,78.4%,12.5%,83.9%,84.2%,32.1%,99.4%,93.3%,3.08% (active),37.7%,43.7%,45.9%,96.4%,55.9%,88.4%,88.7%,109%,47%
CC1(C)CC[C@]2(C(=O)N3CCOCC3)CC[C@]3(C)C(=CC[C@@H]4[C@@]5(C)C/C(=C/c6ccncc6)C(=O)C(C)(C)[C@@H]5CC[C@]43C)[C@@H]2C1,19.5%,-20.4% (active),40.9%,19.8%,-21.8% (active),-6.7% (active),-1.2% (active),15.2%,26.2%,-21.1% (active),21.7%,6.99% (active),-19.7% (active),33.9%,-36.8% (active),48.6%,25.4%,-7.46% (active),14.8%,-8.66% (active)
Cn1cccc1/C=C1\C(=O)Nc2ccccc21,66.9%,104%,87.9%,86.8%,89.1%,97.2%,101%,101%,96.6%,121%,110%,98.9%,94.8%,67.4%,103%,92.3%,100%,99.5%,98%,96.6%
COc1cccc(/C=C2\COc3ccc(O)cc3C2=O)c1,93.7%,105%,106%,95%,99.6%,91.9%,56.1%,87.4%,78.3%,97.9%,89%,5.52% (active),91.1%,49.7%,105%,91.1%,103%,88.5%,111%,83.4%
COc1cc(/C=C2\C(=O)N(c3c(Cl)cccc3Cl)c3ccccc32)cc(OC)c1OCCCCCCn1c2ccccc2c(=O)c2ccccc21,103%,95.4%,95.7%,95.4%,110%,95.9%,87.3%,109%,95.5%,107%,104%,98.8%,106%,100%,106%,87.6%,99%,93.8%,111%,93.8%
O=C1/C(=C/c2ccccc2)CN(C(=O)c2cccnc2)C/C1=C\c1ccccc1,-30.5% (active),-43.7% (active),34.1%,0.894% (active),-35.1% (active),78.7%,-25.4% (active),17.2%,-53.8% (active),-29.5% (active),14.5%,2.62% (active),23.9%,3.84% (active),-64.1% (active),17.4%,-8.61% (active),-4.29% (active),23.9%,-41.5% (active)
COc1cc(C2Cc3ncccc3-c3[nH]c(=O)c4cccnc4c32)cc(OC)c1OC (stereo not given),35.3%,62.8%,55.5%,21.7%,9.39% (active),67.5%,-31% (active),20.4%,33%,-20% (active),23%,16.3%,77.6%,31%,8.5% (active),44.1%,1.73% (active),-18.8% (active),56.9%,10.3%
Clc1nccc2c(-c3csc(-c4c[nH]c5ccccc45)n3)c[nH]c12,68.8%,39.5%,80.8%,101%,11.9%,24.3%,18.5%,29.1%,27.7%,33.3%,31.6%,10.3%,79.8%,24.8%,12.4%,73.4%,26.7%,41.9%,-29.2% (active),-26.6% (active)
Cc1cc(C)c(-c2c(O)c(Br)c(-c3c(C)cc(C)c(Br)c3C)c(O)c2Br)c(C)c1Br,43.7%,52.1%,38.1%,62%,1.57% (active),-3.74% (active),-70.3% (active),18.6%,24.8%,-67.2% (active),33.4%,15.2%,-6.91% (active),-42.5% (active),-48.7% (active),31%,-10.2% (active),22.3%,-19% (active),29.6%
Cc1c(N2CN3C[C@H](C)N4CN(c5c(C)n(C)n(-c6ccccc6)c5=O)CN5C[C@@H](C)N(C2)C3C54)c(=O)n(-c2ccccc2)n1C (stereo not given in full),95.1%,101%,103%,103%,101%,90.8%,98.9%,106%,102%,109%,112%,17.9%,104%,117%,101%,100%,99.3%,91.2%,105%,99.8%
C=CC(=O)N1CCN(c2ccc3cccc(NC(=O)c4cnc(C)cn4)c3n2)CC1,66.7%,42.9%,21.2%,41.1%,34.7%,42.7%,10.4%,27.3%,24.8%,59.3%,29.1%,36.5%,30.5%,36.7%,11.4%,37.6%,61.5%,35.1%,37.2%,41.2%
O=c1oc2c(cnc3ccccc32)cc1-c1cccs1,101%,107%,104%,100%,112%,102%,104%,104%,98.8%,106%,113%,94.1%,103%,107%,112%,100%,105%,105%,108%,104%
Cc1c2cc[nH]c(=O)c2c(C)c2c1[nH]c1ccc(OC(=O)c3ccccc3)cc12,24.4%,38.5%,40.8%,18.7%,1.23% (active),40.9%,26.9%,6.49% (active),44.9%,30.4%,34%,36.2%,20%,34%,37.4%,40%,31.6%,17.1%,11.2%,33.7%
O=C(/C=C/c1ccccc1)Nc1ncc(Cc2ccccc2)s1,24.8%,60.3%,31.4%,13.7%,2.22% (active),85.7%,-4.58% (active),22.1%,24.5%,8.42% (active),16%,10.5%,44.3%,33.4%,10.9%,39.4%,-10.7% (active),-22.2% (active),48.3%,5.78% (active)
